Reference: the supplement of paper PMC11417369
The full ranking holds about 25,000 sequences; the median of “ln(normalized median fluorescence intensity)” is about 6.7, and the highest 2% start at about 10. The entries come from a sample that favours the highest values as a whole.

system: PfHDP1 homeodomain (GST-tagged); assay: gcPBM binding intensity (ln(normalized median fluorescence intensity)); higher = stronger DNA binding
Outline: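 For binding intensity, the highest Masliner-normalised natural-log median intensity across replicate spots of either probe orientation was taken. Protein bound to the array was stained with Alexa488 anti-GST antibody and scanned at 488 nm. The protein, GST-tagged P. falciparum DNA-binding domains from E. coli at about 25 μg on average, had been applied for 1 h to an Agilent 4 × 180k array of primer-extended double-stranded 36-bp intergenic genomic probes and negative controls.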

Sequence	gcPBM binding intensity (ln)
TATATATAAGCGTGTACACATTCTGAGTGTTGTATA [CACACA_site4502]	7.02
TAATTACCATATGGTACACACATATATATATGTATA [CACACA_site3487]	7.02
TGTTTGCTTATGTGTTAAATATATATATATATATAT [TGCATGCA_negctrl_site218]	9.25
TATATATATATATGAGTGCATATGTGTAATATAAAA	9.65
TCTTTATGTAAGGTCTTCCACAAAAAAATTAAAAAA [TGCATGCA_negctrl_site229]	6.21
TATGTTTTTACATATTGTACATATTCTTGTAATACG [XGTACX_site1179]	6.29
AAGATAAAATGATGCACACAAAAGGGTGTAATATAT [CACACA_site1706]	8.59
AGACACGTATACGATGCACACGTATGCTTTATATAT [CACACA_site9363]	8.32
AATGTATTCTCTCATGCACACTTTCTTTAAGGGACC [CACACA_site5245]	8.87
TTCCCAACATGATATTGTACATTTAATTATAATTAA [XGTACX_site7029]	7.08
TTTTTTTTTTTTTAAACATGCAAAATATATAATTTT [TGCATGCA_site633]	6.44
TCATATAATATTTATATGCACACTTTTCTATATATA [CACACA_site4075]	8.75
TTTTTATATATATGTATAAATATTTTTTCTATTTAT [XGTACX_negctrl_site606]	6.46
AAAAAAAAAAAAAAAAGTACACATCATTTTATGAAA [XGTACX_site1402]	6.41
AAATTATAAAATAACTGTACCAATCCTTTTTTTTTA [XGTACX_site2229]	5.84
AATAAATGGAAAAGGTGTACACAAAAAAAAGGGAAA [XGTACX_site4956]	7.54
TTATGTTATATATACACACACAAAAGAAAAAAAAAA [CACACA_site2987]	6.48
TTTTTTTGTTAAAAGGTGCTAATATATATAAGTGCT	6.62
TTATATTAAAAAAGATGTACGTTTAGGAAAAATATA [XGTACX_site7456]	6.53
ATATATCTATAAAAGGCTTCCCACTTTTTTTGTCAA [TGCATGCA_negctrl_site332]	6.39
TTTTTATGGACTATGGTGCATTATATATAAATGAAA [GTGCAC_site9557]	10.3
ATAATATTTTAATGCACACACACAAAAAAAAAAAAA [CACACA_site2891]	9.96
TATATGTAATATTATACATGCATACATAATATATAT [TGCATGCA_site558]	6.52

Sequence	gcPBM binding intensity (ln)
TATATTTATATATTAGTGCACTTTTTGTTAATTTTT	10.3
ACATAAAATAAATATACACACATATGTATATATCAT [CACACA_site7424]	6.52
CACAAAAAGAAACACACACACATATATATTTATTAT [CACACA_site3646]	6.73
TATATTATATATATATGTACATATGGCAAAACATTA [XGTACX_site7958]	7.12
CATGCTTATATGTGCACACACAAAAGAAAAGAAAAA [CACACA_site1655]	11
GTGTTTGAAAATAAAGCATGCAAATATATTTGAAAT [TGCATGCA_site386]	7.23
AAAATGTGCATATTTGCACACTTCAATATATATATA [CACACA_site1791]	11.2
TAAATTATAAATTGCACACATATTTTTATATTTATA [CACACA_site2976]	10.2
TATATAGGTATCATTACACACATGTATACTTATTTG [CACACA_site7864]	6.47
CGCGAACATACATACACACACATATATATATCTGTA [CACACA_site4277]	6.98
ATATATATTTTTTAAACACACACATAAATATTTGTG [CACACA_site8936]	6.94
ATAAACAAAAAAAAAAAATATATCAATATATATATA [CACACA_negctrl_site299]	8.7
ATCAAAATTGTCATTACACACCTTTATTTTTAGAAT [CACACA_site1813]	6.6
ATTTTTTTTTTTTTTTTTTTTGCACCATAAAATAAT [CACACA_negctrl_site1324]	10.1
TTTTAAAAAAATATAATACACACCAAAAATATGCAC [CACACA_site2131]	7.15
TATGTGTGCAAAAACTGTACACATTAAAGGTATATA [XGTACX_site7627]	10.3
TTATTTTATTTTTGTGCACACTGATAAATTGAAAAG [CACACA_site2949]	11.2
TTTTTTTTTTTTTTGTGTACTAATATTATAAATTTT [XGTACX_site4405]	6.44
TCCTTATATTGGCACACACACACAATAAAATGAAAA [CACACA_site4715]	7.07
TTTATTTTTGAAGTTGCACACACAAAAATAAAAAGT [CACACA_site8030]	8.92
ATATATATATGTAATAGTACATATGATAGTTTGTCA [XGTACX_site1545]	8.51
AAAAAAATCTCCAGTGTGCACAATCACATAATATAT [GTGCAC_site9833]	10.8
AATTTAATATAATGCACACATAAAAAAAAAAAAAAA [CACACA_site123]	10.5

Sequence	gcPBM binding intensity (ln)
TTTTATTTCTTTGCACCATTTTAAATACAAACAAAT [CACACA_negctrl_site1553]	11
TATAAATTATAAATTGCACACATATTTTTATATTTA [CACACA_site8974]	10.1
TATAAATACATACATACACACATATATATATATATT [CACACA_site6116]	6.81
TATGGTTTTAAAAAATGTACGCAAGTGCGTTAATTT [XGTACX_site3945]	7.62
AATATATATATATGTGCACACATATATAATATGTAT [CACACA_site716]	9.79
TTAAAAAACCTTAGATGTACAGTTATATATAAAATA [XGTACX_site6688]	6.37
AAGAAAAAGAATAGACGGACAACTAATATAAAATAT [XGTACX_site7905]	6.53
TTATCATTTGGACACGCACACACACCGAAAAAGAAA [CACACA_site8008]	7.13
CATTTGCACACGCACACACACATAAAAAGAAAAATA [CACACA_site6297]	10.8
CAGACGCACGTATTTGCACACATTGCCACGTAATTA [CACACA_site3349]	10.2
TATCCTTATATTTGCACACACACACTAGAAAATGAA [CACACA_site4714]	10.7
TATGAAAATATATATTGTACAGAATCTATAAAAAAT [XGTACX_site8030]	6.39
CTTTTTTTAATGATAACACACATGTTGTGCATAGAC [CACACA_site3270]	10.7
TAATTTCCTTAAGAATGTACTTACATTTTATTATTT [XGTACX_site5998]	6.02
TTATGGTGCATGAAATCACACATTGATATATATGCT [CACACA_site5352]	8.81
GTTCAATCGGGTGTTACTTCAAACAAGGAACAACAA [TGCATGCA_negctrl_site471]	6.16
ATTTTTTTTTTTATGTGTACATATATTTTTTTAATT [XGTACX_site7921]	7.04
TAAAGGAAATAAAAAACATGCAAATATGAAATATAT [TGCATGCA_site745]	6.74
ATATGTACGCAAGGTGCACACTGGTGCATTAAAAAA [CACACA_site1801]	11.5
TATTAATTATAAGATGCATGTGCAAAAATATGTTCC [TGCATGCA_site51]	10.2
TTAACAAATAAATGCACACATATATATAAATAATAT [CACACA_site28]	9.43
AAAATTAAAAATAACACACACATATATATATTTATA [CACACA_site2776]	6.54
ACTACGTGTCAAAAATATTAATTACAAATGAATAAA [GTGCAC_negctrl_site248]	6.08

Sequence	gcPBM binding intensity (ln)
TATGATATCTATAATACACACATATACATAAGATCT [CACACA_site6652]	6.6
AAATAAATCTTATGCACACAAATAATTAATGAAACA [CACACA_site5011]	10.6
ATATATATATATATATGTACATATTTTTAATTATAA [XGTACX_site7444]	9.45
CTTTTATTGCTCTATATGCACACCTTAATTCTTCAT [CACACA_site2195]	10.5
TAAAAAATAAATATATGTACATATTTATTTTTTTTT [XGTACX_site850]	6.19
CATATAGTATAAATTTGTACATAAATATATATATAT [XGTACX_site7477]	8.91
TTTTAATATATAGAGTAACAAATTTGTCTATTAATA [CACACA_negctrl_site1495]	6.6
GTTCATCACATATACACATGCATATTCTAATATGTA [TGCATGCA_site809]	7.25
TAAGATATAAAAAATGTGCACATTAAAGTATTAATT	10.5
TTTTAATTGTTTATTTGTACATATGTTTAATTATAT [XGTACX_site571]	6.79
ATATAATTAAAATGCTCACACACATAAAAAAAAATT [CACACA_site2148]	8.58
AAAATAATCTTATGCACACCAAAAATTTATATAATC [CACACA_site1235]	10.6
ATATTATCCCTATTTGCACACAAGAGTAATTTTTTA [CACACA_site3908]	10.4
TTTTTTTTTATTATCATGCACACATTTTTTTTTTTT [CACACA_site2254]	9.1
AAAGAAAGAAAGAAAAGTACTTAAACTTTTAAAAAT [XGTACX_site8531]	6.03
TTTTTTTTTTTTTTTGTGCACAATTATTTCAATTTT [GTGCAC_site9884]	10.2
TATTATATGTATTGCACACCTTCAACAACTACTTCT [CACACA_site655]	10.6
ATTAAATGTATGACTTGTACATAAAATAAAAAAAAA [XGTACX_site6555]	6.56
ACTAAACTTTTATGTACACACATATAACATTAATTT [CACACA_site5276]	6.98
AACTTAAAAAATAAATGTACATAAATATAAACATAT [XGTACX_site2987]	6.59
